Test results: the supplement of paper PMC11732987, “Enantioselective OTUD7B fragment discovery through chemoproteomics screening and high-throughput optimisation” (Communications Chemistry, 2025)

Legend:
Assay in all cases: log2 ratio of Biotin-Ahx-Ub-VS probe labelling (fragment/DMSO); higher = less target engagement (more negative = stronger competition), active = hit call of the paper (q ≤ 0.05, log2 ratio ≤ -1)
Settings in all cases: compound concentration: 200 uM; treatment time: 3 h
USP42 = target: T1, USP42 (UniProt Q9H9J4)
T1 sequence (whole entry): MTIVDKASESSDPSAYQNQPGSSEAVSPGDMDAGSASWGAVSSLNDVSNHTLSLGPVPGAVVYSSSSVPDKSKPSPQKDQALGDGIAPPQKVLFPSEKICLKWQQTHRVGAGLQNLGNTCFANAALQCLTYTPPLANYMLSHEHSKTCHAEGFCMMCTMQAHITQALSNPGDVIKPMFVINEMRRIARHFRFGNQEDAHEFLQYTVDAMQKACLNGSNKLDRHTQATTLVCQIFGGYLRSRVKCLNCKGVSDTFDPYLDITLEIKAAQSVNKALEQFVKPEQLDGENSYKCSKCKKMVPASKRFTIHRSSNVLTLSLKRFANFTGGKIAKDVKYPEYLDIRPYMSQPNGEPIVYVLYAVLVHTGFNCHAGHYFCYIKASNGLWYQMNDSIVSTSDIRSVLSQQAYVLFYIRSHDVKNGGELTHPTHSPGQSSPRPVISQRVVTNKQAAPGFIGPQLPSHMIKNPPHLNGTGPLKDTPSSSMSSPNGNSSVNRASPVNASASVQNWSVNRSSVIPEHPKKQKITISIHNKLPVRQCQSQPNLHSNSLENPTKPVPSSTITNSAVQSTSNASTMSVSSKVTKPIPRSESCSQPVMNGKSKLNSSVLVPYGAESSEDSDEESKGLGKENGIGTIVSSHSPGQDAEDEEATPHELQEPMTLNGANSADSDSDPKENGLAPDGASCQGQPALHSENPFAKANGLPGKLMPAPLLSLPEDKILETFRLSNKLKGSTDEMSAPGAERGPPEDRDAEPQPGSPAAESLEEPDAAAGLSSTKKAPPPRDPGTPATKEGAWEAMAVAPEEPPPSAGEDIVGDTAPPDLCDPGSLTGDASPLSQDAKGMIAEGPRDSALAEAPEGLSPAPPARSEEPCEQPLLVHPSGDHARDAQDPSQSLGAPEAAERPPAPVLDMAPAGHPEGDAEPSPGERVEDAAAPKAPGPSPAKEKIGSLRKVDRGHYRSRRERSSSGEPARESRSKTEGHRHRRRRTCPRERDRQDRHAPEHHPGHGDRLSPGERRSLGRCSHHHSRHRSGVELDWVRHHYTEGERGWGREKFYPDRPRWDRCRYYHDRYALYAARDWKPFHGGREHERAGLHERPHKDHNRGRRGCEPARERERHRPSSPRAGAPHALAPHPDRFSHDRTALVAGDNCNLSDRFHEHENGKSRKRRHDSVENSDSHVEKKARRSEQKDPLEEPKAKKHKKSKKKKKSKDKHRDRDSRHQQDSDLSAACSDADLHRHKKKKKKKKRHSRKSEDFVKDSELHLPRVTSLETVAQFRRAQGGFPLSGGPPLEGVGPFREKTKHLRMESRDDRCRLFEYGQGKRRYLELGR
In short: (§1)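 Triplicate samples of HEK293T lysate, 495 µg each, received fragment at 200 µM or vehicle for 3 h, followed by Biotin-Ahx-Ub-VS (0.5 µM final) for 1 h. After NeutrAvidin enrichment of labelled DUBs and LysC/trypsin digestion, peptides were run by diaPASEF LC-MS/MS. The values are average log2 fragment/vehicle ratios from global-median-normalised Spectronaut label-free quantities, tested by unpaired t-test on proteins having ≥2 unique peptides.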

USP46 = USP46 (UniProt P62068)
USP46, sequence (P62068 whole entry): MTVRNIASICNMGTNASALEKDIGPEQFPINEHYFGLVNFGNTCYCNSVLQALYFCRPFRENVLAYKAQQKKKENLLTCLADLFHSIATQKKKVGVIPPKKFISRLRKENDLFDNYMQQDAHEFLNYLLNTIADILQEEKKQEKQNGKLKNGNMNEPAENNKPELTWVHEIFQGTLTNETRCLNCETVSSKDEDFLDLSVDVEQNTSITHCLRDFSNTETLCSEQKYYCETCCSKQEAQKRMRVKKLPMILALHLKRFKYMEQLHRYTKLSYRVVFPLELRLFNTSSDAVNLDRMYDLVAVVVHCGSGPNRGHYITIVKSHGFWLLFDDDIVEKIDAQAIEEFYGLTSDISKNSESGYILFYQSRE
In short: as §1

USP47 = target: T2, USP47 (UniProt Q96K76)
T2 sequence (whole entry): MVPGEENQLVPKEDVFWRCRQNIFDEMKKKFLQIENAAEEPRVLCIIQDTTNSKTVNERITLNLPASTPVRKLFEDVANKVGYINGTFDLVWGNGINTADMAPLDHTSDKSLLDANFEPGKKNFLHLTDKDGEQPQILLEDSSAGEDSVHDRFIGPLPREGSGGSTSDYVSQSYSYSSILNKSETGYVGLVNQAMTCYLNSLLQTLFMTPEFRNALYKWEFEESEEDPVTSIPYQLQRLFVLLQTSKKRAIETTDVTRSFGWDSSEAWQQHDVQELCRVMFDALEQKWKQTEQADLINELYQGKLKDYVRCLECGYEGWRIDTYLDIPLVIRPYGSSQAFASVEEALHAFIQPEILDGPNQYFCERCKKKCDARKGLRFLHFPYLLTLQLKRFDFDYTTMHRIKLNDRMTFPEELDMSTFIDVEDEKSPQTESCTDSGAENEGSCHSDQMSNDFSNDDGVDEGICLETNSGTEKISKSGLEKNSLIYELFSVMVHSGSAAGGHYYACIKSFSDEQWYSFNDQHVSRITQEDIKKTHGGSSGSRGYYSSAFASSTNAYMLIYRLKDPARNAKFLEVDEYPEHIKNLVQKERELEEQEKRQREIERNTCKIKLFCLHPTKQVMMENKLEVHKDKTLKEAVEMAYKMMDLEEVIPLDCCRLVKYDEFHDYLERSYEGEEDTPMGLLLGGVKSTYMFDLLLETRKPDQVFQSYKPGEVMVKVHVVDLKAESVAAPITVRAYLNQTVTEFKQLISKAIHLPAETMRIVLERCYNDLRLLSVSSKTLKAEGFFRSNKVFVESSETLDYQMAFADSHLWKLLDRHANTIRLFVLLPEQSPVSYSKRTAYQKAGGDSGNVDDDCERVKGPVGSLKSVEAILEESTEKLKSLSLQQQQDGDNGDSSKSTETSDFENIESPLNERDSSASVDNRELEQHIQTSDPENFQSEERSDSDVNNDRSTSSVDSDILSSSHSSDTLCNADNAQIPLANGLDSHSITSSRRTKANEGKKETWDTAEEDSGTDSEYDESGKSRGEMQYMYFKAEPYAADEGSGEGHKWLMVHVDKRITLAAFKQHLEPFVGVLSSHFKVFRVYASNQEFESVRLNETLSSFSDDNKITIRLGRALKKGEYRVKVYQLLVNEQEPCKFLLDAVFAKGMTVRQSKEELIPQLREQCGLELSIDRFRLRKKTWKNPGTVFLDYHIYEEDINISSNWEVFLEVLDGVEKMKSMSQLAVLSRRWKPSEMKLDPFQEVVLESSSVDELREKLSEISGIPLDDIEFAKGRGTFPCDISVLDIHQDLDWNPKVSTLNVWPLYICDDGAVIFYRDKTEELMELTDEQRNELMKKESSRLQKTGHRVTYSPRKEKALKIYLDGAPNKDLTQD
In short: as §1

USP48 = target: T3, USP48 (UniProt Q86UV5)
T3 sequence (whole entry): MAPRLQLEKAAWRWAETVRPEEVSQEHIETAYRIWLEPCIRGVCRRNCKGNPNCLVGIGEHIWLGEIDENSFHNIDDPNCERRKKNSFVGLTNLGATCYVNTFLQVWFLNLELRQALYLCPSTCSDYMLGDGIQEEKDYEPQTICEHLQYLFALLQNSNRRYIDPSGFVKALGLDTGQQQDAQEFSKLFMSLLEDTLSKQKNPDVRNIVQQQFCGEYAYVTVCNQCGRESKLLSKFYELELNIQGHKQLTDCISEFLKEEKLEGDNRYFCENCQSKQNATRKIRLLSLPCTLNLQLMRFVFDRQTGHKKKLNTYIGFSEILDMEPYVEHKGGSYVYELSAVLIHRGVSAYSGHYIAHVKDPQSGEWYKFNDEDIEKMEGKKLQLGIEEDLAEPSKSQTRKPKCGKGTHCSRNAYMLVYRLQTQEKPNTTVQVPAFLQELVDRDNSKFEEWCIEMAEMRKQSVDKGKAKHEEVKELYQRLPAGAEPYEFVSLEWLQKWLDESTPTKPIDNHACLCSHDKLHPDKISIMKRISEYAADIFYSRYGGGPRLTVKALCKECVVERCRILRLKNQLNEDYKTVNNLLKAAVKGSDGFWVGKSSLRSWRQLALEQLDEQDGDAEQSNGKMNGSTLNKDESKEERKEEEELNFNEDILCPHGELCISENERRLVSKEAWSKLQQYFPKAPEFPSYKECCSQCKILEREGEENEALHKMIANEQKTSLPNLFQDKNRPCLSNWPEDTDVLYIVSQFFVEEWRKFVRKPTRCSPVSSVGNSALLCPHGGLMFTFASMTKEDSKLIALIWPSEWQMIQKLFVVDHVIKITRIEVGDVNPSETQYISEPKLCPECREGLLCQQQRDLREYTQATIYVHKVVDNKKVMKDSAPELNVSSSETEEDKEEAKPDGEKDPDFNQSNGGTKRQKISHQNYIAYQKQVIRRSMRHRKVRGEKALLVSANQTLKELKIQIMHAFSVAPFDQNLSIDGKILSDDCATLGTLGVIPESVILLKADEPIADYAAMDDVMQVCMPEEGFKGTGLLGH
In short: as §1

USP5 = target: T4, USP5 (UniProt P45974)
T4 sequence (whole entry): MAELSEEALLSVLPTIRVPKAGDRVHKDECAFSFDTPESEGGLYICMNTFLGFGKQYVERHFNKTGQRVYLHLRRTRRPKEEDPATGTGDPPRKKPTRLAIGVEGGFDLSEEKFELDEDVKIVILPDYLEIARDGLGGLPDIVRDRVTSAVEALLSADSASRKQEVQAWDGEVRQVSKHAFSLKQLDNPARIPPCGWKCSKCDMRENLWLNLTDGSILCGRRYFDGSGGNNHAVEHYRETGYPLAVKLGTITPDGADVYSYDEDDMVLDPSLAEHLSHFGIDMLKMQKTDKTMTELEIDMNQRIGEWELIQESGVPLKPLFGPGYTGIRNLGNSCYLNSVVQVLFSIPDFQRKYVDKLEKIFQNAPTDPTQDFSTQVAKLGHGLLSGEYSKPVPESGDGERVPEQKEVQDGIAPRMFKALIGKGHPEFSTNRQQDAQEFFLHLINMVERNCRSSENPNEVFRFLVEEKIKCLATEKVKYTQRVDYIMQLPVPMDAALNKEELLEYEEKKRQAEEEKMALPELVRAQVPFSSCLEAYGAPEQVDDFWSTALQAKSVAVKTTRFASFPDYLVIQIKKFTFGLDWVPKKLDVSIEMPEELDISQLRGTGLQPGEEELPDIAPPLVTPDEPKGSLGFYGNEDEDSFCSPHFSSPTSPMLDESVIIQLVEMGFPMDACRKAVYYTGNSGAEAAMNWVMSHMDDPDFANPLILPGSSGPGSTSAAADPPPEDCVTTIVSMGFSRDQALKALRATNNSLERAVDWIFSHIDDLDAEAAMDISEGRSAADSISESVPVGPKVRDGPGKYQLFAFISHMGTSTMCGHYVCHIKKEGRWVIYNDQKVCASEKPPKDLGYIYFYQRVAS
In short: as §1

USP54 = USP54 (UniProt Q70EL1)
USP54, sequence (Q70EL1 whole entry): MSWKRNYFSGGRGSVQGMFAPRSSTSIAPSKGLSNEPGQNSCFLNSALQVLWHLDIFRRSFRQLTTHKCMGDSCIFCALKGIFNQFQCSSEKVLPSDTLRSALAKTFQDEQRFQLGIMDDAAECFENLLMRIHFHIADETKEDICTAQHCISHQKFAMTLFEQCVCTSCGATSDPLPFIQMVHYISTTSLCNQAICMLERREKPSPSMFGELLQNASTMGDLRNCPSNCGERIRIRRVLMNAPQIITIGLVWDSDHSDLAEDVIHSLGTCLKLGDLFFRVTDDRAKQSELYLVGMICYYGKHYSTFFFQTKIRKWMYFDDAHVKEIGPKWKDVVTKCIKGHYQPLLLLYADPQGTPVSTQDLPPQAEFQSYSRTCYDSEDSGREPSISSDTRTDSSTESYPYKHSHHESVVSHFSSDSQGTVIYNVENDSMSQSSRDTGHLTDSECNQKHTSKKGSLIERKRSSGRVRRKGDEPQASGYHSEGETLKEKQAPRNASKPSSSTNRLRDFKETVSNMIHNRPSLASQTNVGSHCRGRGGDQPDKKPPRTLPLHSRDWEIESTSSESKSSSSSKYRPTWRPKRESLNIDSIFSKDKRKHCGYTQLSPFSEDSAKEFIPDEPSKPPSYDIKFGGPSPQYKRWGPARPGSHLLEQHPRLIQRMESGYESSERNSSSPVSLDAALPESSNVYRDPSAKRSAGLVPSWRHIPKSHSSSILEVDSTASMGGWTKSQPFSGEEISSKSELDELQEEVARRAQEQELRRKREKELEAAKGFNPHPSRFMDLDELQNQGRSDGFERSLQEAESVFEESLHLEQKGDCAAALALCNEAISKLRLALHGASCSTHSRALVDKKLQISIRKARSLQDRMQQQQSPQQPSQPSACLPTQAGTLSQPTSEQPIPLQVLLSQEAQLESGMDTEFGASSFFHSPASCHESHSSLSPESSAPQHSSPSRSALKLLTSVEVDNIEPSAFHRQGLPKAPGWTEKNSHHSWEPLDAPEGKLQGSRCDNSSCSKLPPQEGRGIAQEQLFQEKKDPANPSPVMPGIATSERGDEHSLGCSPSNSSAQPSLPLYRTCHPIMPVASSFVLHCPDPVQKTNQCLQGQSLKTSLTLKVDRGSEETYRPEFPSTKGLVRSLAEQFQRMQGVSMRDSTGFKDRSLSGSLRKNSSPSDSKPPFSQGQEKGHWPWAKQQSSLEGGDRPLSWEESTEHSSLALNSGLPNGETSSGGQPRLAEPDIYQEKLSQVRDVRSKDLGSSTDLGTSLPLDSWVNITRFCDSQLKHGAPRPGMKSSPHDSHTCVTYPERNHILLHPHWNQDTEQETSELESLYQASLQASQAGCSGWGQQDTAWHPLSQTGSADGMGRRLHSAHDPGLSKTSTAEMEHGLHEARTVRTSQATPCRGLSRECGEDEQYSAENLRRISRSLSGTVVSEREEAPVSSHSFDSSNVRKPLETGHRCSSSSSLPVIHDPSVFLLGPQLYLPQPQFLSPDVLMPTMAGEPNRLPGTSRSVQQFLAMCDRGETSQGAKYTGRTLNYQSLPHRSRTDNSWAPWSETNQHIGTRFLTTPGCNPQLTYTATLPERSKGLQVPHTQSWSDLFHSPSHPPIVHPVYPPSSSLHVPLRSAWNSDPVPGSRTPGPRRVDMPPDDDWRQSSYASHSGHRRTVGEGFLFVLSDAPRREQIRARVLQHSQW
In short: as §1

USP7 = USP7 (UniProt Q93009)
USP7, sequence (Q93009 whole entry, looked up): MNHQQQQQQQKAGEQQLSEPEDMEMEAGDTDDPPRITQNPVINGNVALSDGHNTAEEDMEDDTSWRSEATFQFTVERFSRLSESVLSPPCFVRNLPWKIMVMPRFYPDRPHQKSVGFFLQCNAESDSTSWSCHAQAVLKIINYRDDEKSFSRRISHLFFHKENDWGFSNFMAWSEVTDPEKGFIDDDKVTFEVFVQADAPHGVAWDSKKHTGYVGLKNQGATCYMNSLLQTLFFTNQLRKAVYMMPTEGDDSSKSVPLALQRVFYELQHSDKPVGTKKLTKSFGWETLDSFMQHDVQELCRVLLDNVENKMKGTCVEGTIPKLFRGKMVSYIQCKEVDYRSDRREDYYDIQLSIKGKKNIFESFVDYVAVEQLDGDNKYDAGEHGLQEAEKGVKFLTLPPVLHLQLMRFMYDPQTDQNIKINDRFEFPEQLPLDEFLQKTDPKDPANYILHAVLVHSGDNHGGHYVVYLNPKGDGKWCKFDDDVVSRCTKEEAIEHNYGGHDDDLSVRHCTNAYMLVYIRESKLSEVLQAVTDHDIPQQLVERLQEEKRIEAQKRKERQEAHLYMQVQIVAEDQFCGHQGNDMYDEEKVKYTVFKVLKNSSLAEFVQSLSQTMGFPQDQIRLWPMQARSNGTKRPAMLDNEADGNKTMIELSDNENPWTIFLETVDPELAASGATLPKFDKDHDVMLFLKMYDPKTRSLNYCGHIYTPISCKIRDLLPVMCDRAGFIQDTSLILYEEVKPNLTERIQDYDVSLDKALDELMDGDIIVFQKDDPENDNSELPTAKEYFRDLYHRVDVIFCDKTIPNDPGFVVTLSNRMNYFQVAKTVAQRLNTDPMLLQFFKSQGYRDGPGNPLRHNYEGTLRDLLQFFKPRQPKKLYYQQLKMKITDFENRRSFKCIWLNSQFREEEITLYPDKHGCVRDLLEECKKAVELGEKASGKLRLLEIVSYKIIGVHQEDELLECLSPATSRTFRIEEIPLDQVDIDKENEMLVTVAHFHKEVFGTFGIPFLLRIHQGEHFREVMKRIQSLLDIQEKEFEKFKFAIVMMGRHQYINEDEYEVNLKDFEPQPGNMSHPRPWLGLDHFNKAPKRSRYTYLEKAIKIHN
In short: as §1

USP8 = target: T5, USP8 (UniProt P40818)
T5 sequence (whole entry): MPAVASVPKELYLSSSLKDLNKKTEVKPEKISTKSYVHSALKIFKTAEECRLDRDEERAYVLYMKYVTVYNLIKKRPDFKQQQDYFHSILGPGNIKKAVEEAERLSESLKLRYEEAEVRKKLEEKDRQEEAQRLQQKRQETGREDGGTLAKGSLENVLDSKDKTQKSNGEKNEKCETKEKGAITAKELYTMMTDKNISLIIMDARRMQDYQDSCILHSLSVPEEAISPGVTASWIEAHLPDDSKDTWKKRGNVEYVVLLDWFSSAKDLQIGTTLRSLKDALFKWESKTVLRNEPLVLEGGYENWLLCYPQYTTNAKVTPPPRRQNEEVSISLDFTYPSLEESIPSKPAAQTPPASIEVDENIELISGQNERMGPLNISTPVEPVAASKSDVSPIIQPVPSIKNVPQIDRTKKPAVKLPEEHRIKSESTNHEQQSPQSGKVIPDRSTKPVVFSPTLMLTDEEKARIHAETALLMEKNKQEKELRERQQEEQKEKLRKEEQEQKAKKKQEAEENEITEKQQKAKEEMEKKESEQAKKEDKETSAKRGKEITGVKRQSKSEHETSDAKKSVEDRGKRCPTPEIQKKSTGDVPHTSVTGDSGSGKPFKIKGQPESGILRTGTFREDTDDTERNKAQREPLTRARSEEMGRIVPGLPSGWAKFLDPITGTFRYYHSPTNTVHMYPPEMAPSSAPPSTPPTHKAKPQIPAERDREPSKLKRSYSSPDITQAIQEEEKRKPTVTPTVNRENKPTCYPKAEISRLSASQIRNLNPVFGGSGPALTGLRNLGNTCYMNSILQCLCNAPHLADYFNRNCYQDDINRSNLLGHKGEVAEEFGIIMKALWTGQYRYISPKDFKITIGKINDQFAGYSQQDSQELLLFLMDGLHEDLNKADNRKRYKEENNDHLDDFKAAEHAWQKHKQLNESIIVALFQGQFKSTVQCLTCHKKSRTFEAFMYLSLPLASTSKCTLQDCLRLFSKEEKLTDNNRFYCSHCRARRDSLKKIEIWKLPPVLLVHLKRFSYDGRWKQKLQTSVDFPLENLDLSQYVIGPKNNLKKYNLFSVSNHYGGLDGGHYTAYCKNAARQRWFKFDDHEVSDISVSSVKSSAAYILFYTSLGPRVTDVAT
In short: as §1

USP9X = USP9X (UniProt Q93008)
In short: as §1

UniProt O00487 = target: UniProt O00487
UniProt O00487, sequence (O00487 whole entry): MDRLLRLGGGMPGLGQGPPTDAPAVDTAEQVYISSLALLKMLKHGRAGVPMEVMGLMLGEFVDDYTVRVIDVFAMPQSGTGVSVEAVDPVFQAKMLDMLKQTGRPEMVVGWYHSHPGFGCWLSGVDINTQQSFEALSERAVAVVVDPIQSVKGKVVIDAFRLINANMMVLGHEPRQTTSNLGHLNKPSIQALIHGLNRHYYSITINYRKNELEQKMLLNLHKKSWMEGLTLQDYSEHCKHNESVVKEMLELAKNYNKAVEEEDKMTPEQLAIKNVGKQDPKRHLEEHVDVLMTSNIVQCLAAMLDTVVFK
In short: as §1

Measured: log2 ratio of Biotin-Ahx-Ub-VS probe labelling

CN(C)C(=O)c1ccc(NC(=O)CCl)cc1
inactive: USP42 -0.0444 | USP46 -0.0105 | USP47 -0.38 | USP48 -0.84 | USP5 0.14 | USP54 -0.408 | USP7 -0.0714 | USP8 -0.446 | USP9X -0.0881 | UniProt O00487 -0.0189
